Bioassay records from PubChem BioAssay.
Pf growth 96h: Primary qHTS for delayed death inhibitors of the malarial parasite plastid, 96 hour incubation. P. falciparum luciferase reporter growth, 96 h. Potency, µM (highest dose often 28.7 µM), for the others: at the top dose activity change, negative = inhibition, hits mostly inhibitors. 320,000 tested, 6.9% active. AID 504834, 2011; also: potency is read from the fitted curve at half-maximal effect; % is scaled to controls: 0 for no effect and ±100 for the full control effect
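Plates of compound plus infected erythrocytes (2% hematocrit, 0.05% parasitemia final) incubate 96 hours, 37 C, 5% CO2. Detection reagent added; reduced luminescence from the parasites' luciferase reporter flags inhibition.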
Shiga inhibitor: A qHTS for Small Molecule Inhibitors of Shiga Toxin. Vero cells, Shiga toxin protein synthesis inhibition reporter. inhibition, % at 38.7 µM. 290,000 tested, 9.2% active. AID 2315, 2010; in the data active = inhibition mostly above about 28%, no sharp cut-off; inactive = mostly below about 43%; also: 0% is about no effect
NS1 function inh: qHTS Assay for Inhibitors of Influenza NS1 Protein Function; Potency, µM (top dose mostly 46.1 µM), for the others: top-dose activity, positive = more growth; 270,000 tested, 0.4% active; AID 2326, 2010; calls by dose curve; also: potency is read from the fitted curve at half-maximal effect; actives are rising curves; nearly all actives have a fitted effect of over 50% in size
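Compounds were scored for reversing the slow growth caused by influenza A NS1 in S. cerevisiae, measured by optical density at 600 nm. Assay medium contained 2% galactose at pH 6.0; NS1-free yeast of the same strain were the positive control.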
Pf growth 48h: Primary qHTS for delayed death inhibitors of the malarial parasite plastid, 48 hour incubation; AID 504832, 2011; P. falciparum luciferase growth in erythrocytes, 48 h; 310,000 tested, 5.9% active; Potency, µM (titrated, usually from 28.7 µM), inactives show top-dose activity change, negative = inhibition, hits mostly inhibitors; also: potency is read from the fitted curve at half-maximal effect; % is scaled to controls: 0 for no effect and ±100 for the full control effect
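Here the parasites carry a stable luciferase gene and grow inside erythrocytes in Albumax-based RPMI medium with compound for one erythrocytic cycle. Activity is scored as loss of luminescent signal.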
Sm TGR block: qHTS Assay for the Inhibitors of Schistosoma Mansoni Peroxiredoxins; purified TGR, DTNB reduction, TNB absorbance 405 nm; Potency, µM (top dose mostly 114 µM), for the others: top-dose activity change, negative = inhibition, actives largely listed as inhibitors; 360,000 tested, 3% active; also: potency is read from the fitted curve at half-maximal effect; % is scaled to controls: 0 for no effect and ±100 for the full control effect; nearly all actives have a fitted effect of over 60% in size
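First, TGR (20 nM dispensed) and NADPH were mixed with compound. Second, a 15 min room-temperature incubation followed. Third, further NADPH and then DTNB were added to start the reaction. Finally, TNB absorbance was monitored kinetically.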
Cycloheximide cs: Cycloheximide Counterscreen for Small Molecule Inhibitors of Shiga Toxin | cell reporter, cycloheximide protein synthesis inhibition counterscreen | max response, % | AID 2314, 2010 | 300,000 tested, 12% active; in the data active = max response mostly above about 13%, no sharp cut-off; inactive = mostly below about 14%; also: read at 38.3 µM for the half of the compounds with a filed dose; 0% is about no effect
Starred values were filed as active, the others as inactive; ? = inconclusive; · = no result given; [ ] = remark or other dose. Shown are actives, neighbours in structure and some others; about 21% of the full set was active somewhere. Unless noted, calls follow the shape of the dose curve; as a rule, active = well fitted curve in the direction sought with a large enough effect; inconclusive = small, poorly fitted or top-dose-only effect, or another doubt; inactive = no such curve, though single readings can be large; an effect the other way counts as inactive or inconclusive.

SMILES | Pf growth 96h | Shiga inhibitor | NS1 function inh | Pf growth 48h | Sm TGR block | Cycloheximide cs
COc1ccccc1C(=O)NNC(=O)c1ccc(F)cc1 | -24% | 65* | 7% | 133% | 1% | 57*
Cc1ccc(Oc2ccc(NC(=O)CCC(=O)OCC(=O)c3cccs3)cc2)cc1C | 1% | 33 | -32% | 13% | 14% | 17*
Cc1ccc2c(c1)[C@H]1[C@H](CO2)[C@H](c2ccccc2)[C@]2(C)C(=O)Nc3cc(Cl)ccc3C(=O)N12 | 9.3µM* | · | · | 8.3µM* | 0% | ·
CC(=O)c1ccc(N2CCN(C(=O)c3cc(-c4ccncc4)nc4ccc(Br)cc34)CC2)cc1 | -15% | -9 | 5% | 13µM* | 0% | 0
CN=c1scc(-c2cccs2)n1/N=C/c1ccc(O)c(O)c1O | ? | -12 | ? | ? | ? | -5
CC(C)NC(=O)Cn1cc(C(=O)C2CC2)c2ccccc21 | ? | -13 | 1% | 8% | -6% | -3
CC(C)[C@@H](C(=O)NC1CCN(Cc2ccccc2)CC1)N1C(=O)N2CCc3c([nH]c4ccccc34)[C@@]2(C)C1=O | 7.4µM* | -8 | 5% | ? | 2% | -4
COc1ccc(NC(=O)N2CCCc3ccccc32)cc1OC | -20% | 55 | -16% | 16% | -10% | 16*
O=C(Nc1cc(Cl)ccc1N1CCOCC1)c1ccc(Br)o1 | -2% | 65* | 1% | 184% | -18% | 69*
COc1ccc(CCNC(=O)c2c(C)oc3ncnc(N4CCOCC4)c23)c(OC)c1 | · | · | · | · | 6% | ·
COCc1cc(CN2CCN(CCCc3ccccc3)C(CCO)C2)ccc1OC (stereo not given) | 15% | -9 | 14% | ? | -12% | 2
CC(NC(=O)Cc1ccsc1)c1ccc(F)cc1 (stereo not given) | 7% | -5 | -5% | 10% | 0% | -2
CN(C)c1ccc2c(c1)OC(N)=C(C#N)C2c1cccc(F)c1 (stereo not given) | ? | -5 | -116% | 13µM* | -34% | -4
CC(NS(=O)(=O)c1ccc2c(c1)CC(=O)N2C)c1ccccc1 (stereo not given) | ? | -8 | 17% | -11% | -9% | -12
O=C(Nc1nnc(CSCc2ccc(Cl)cc2)s1)c1cccc([N+](=O)[O-])c1 | ? | -9 | 4% | 19% | -10% | -2
COc1ccc(CN(C(=O)/C=C/c2ccccc2Cl)C2CCS(=O)(=O)C2)cc1 (stereo not given) | -4% | 54 | 20% | 0% | 9% | 34*
O=C1O/C(=C/c2ccccc2)N=C1c1ccccc1 | -7% | 11 | 0% | 11% | -8% | -1
Cc1cc(C)c(Cn2c(C3CC(=O)N(c4ccc(F)cc4)C3)nc3ccccc32)c(C)c1 (stereo not given) | · | · | · | · | -2% | ·
Cc1ccc(C(CC(=O)Nc2ccc(C)cc2C)N2Cc3ccccc3C2=O)cc1 (stereo not given) | · | · | · | · | 0% | ·
COc1cc2c(cc1OC)CN(C(=O)CN1CCN(S(=O)(=O)c3ccccc3)CC1)CC2 | 13µM* | -5 | -18% | ? | -23% | -12
O=C(NC1CC1)C1=C[C@@H](c2ccc(Br)cc2)C[C@@H](OCCCCO)O1 | -17% | -1 | -4% | 0% | -9% | 4
CCOc1ccccc1NC(=O)c1nc(S(=O)(=O)Cc2ccccc2)ncc1Cl | ? | 1 | -7% | 0% | 3.5µM* | 3
COc1ccc(OC)c(Nc2nn3c(=O)c4ccccc4nc3s2)c1 | 11% | · | · | -18% | · | ·
COc1ccc(/C=N/Nc2nn3cnnc3c3ccccc23)cc1 | ? | 9 | 6% | ? | 11% | 4
COc1ccc(CC(=S)NCCc2ccccc2)cc1 | 0% | · | -11% | 12% | 0% | 14*
SMILES | Pf growth 96h | Shiga inhibitor | NS1 function inh | Pf growth 48h | Sm TGR block | Cycloheximide cs
CCc1ccc2c(CN(C)Cc3ccccc3OC)cc(=O)oc2c1 | -27% | 56 | -8% | -2%[0.00184 µM] | -8% | 19*
Cc1nc2ccc(NC(=O)CCS(=O)(=O)c3ccccc3)cc2s1 | ? | 94* | 24% | ? | 0% | 47*
COC(=O)c1cccc(COC(=O)CNC(=O)c2ccco2)c1 | 61% | -13 | -4% | 1% | 0% | -3
O=C(Nc1ccc(Cl)cc1)OCCn1nnnc1C(c1ccccc1Cl)N1CCOCC1 (stereo not given) | ? | 28 | -26% | 15µM* | -6% | 9
COc1ccccc1CCNC(=O)c1ccc(Br)s1 | ? | 63* | -49% | 27% | -7% | 37*
N#C/C(=C\c1ccc(-c2ccccc2[N+](=O)[O-])o1)C(=O)N1CCOCC1 | ? | 9 | · | ? | -6% | 0
CCOc1ccccc1Nc1nnc(SCC(=O)Nc2cccc(S(=O)(=O)NC3=NCCCCC3)c2)s1 | 9.3µM* | 6 | ? | ? | -1% | 5
CC1CCN(c2ccc(-c3cccc(NC(=O)c4ccco4)c3)nn2)CC1 | -4% | · | · | -71% | -1% | ·
CCOC(=O)C1CCCCN1Cc1cccc(OCc2ccccc2)c1 (stereo not given) | 13µM* | 2 | -21% | -13% | -3% | 6
CSc1ccccc1C(=O)N1CCN(c2cccc(Cl)c2)CC1 | 140% | -10 | 2% | -40%[1.15 µM] | 10% | -7
CCn1c(C)nc2cc(C(=O)N/N=C/c3ccccc3)ccc21 | 159% | 94* | 2% | 204% | 13% | 34*
Cc1ccnc(NS(=O)(=O)c2ccc(NC(=O)c3ccc([N+](=O)[O-])s3)cc2)n1 | 12µM* | 7 | -7% | 4.1µM* | ? | -2
CC(=O)OCC(=O)Nc1c(C)cccc1C | -26% | -10 | · | 10% | 1% | -2
CCOc1ccc(NS(=O)(=O)c2ccc(C(=O)NCC(c3ccco3)N3CCCC3)cc2)cc1 (stereo not given) | ? | · | · | ? | 2% | ·
Cc1cc(C)cc(NC(=O)CSc2nnc(CNC(=O)c3ccco3)o2)c1 | ? | -13 | -2% | 7% | -21% | 6
CCOC(=O)c1cnc2ccc(OC)cc2c1NCCN1CCOCC1 | ? | 34 | -2% | ? | -3% | 7
S=C(NC1CC1)N1CCN(C(=S)NC2CC2)CC1 | ? | 7 | -5% | -4% | 0% | 28*
COc1cc(OC)cc(C(=O)N2CCCc3ccccc32)c1 | 0% | 85 | -61% | 0% | 3% | 24*
Cc1cccc(C(c2sc3nc(-c4ccco4)nn3c2O)N2CCN(c3ccccc3F)CC2)c1 (stereo not given) | · | · | · | · | -1% | ·
Cc1nc2cc(N3CCCCC3)c(NC(=O)c3cccnc3)cc2c(=O)n1Cc1ccccc1 | · | -21 | -2% | 2.9µM* | 0% | -4
O=C(CNC(=O)c1ccco1)N/N=C/c1ccc(O)c([N+](=O)[O-])c1 | 50% | 14 | -1% | 3% | -18% | -4
